# Assay outcomes from PubChem.
# Hits are enriched below; roughly 3.1% of the tested compounds scored in any of these assays.
# MEKK2mut PB1 HTS = MEK5 binding signal on mutant MEKK2 PB1, primary screen, biochemical, multiplex bead flow cytometry, Alexa488-MEK5; percent response, % at 10 µM; hit rate 0.35% among 290,000; Alexa488-MEK5 binding to MEKK2 mutant; in the data active means percent response above about 24%, passing the limit was not always enough
# MEKK3 PB1 HTS = modulators of MEKK3-MEK5 PB1 binding, primary screen, biochemical, wildtype MEKK3, multiplex bead flow cytometry, Alexa488-MEK5 | binding response (% of control), % at 10 µM | bead-based flow cytometry, Alexa488-MEK5 binding to MEKK3; actives lie on both sides; 0 = blocked by unlabeled MEK5, 100 = vehicle | hit rate 1.4% among 290,000 | Mitogen-activated protein kinase kinase kinase 3 (Homo sapiens), Q99759 | AID 1529, 2009;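 active means binding response more than 3 SD above or below the average of its plate-row segment, actives on both sides; inconclusive means wells at one plate position flagged as instrument error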;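 further: Alexa488 bead fluorescence after subtracting the streptavidin-only scavenger bead signal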
# MEKK2 WT-MEK5 = modulators of MEK5 binding to wildtype MEKK2, primary screen, biochemical, multiplex bead flow cytometry, Alexa488-MEK5 | Mitogen-activated protein kinase kinase kinase 2 (Homo sapiens), Q9Y2U5 | Alexa488-MEK5 binding to MEKK2 WT; actives lie on both sides | binding response (% of control), % at 10 µM | hit rate 1.1% among 290,000 | AID 1531, 2009; in the data active means binding response below about 67% or above about 130%; inconclusive means no clear call, values can overlap the other calls; inactive means in between
# UBC13 polyUb = UBC13 polyubiquitin chain formation inhibitors, primary screen, biochemical, TR-FRET, uHTS. inhibition, % at 20 µM. AID 485273, 2010. hit rate 0.47% among 330,000; in the data active means inhibition above about 45%, passing the limit was not always enough; inconclusive means no clear call, values can overlap the other calls
# Target sequence (P61088 whole entry, looked up): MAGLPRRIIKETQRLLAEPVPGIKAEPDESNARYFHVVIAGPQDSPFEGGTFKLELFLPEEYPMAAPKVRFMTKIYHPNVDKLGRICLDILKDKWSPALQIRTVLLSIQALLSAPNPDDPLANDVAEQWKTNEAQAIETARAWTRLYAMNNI
# ATG4B inh = ATG4B protease inhibitors, primary screen, biochemical, fluorescence, uHTS; ATG4B cleavage of LC3-PLA2, NBD-HPC fluorescence, 1 h; AID 504462, 2011; inhibition, % at 8.33 µM; hit rate 0.51% among 340,000; Cysteine protease ATG4B (Homo sapiens), Q9Y4P1; in the data active means inhibition above about 40%
# Target sequence (Q9Y4P1 whole entry, looked up): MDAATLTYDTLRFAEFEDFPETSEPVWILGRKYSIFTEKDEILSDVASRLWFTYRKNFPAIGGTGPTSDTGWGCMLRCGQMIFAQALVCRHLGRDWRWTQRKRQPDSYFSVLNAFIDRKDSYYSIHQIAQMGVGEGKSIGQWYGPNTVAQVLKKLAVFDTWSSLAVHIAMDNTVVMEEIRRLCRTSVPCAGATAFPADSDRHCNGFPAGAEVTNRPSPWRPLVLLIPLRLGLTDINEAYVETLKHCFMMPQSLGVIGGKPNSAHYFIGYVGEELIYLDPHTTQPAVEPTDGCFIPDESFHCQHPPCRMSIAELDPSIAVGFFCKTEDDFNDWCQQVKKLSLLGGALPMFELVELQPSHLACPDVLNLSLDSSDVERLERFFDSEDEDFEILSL
# PREPL inhibitor = PREPL enzyme inhibitors, primary screen, biochemical, fluorescence polarization; recombinant PREPL, fluorescence polarization activity-based probe; inhibition, % at 5.96 µM; hit rate 0.68% among 320,000; in the data active means inhibition above about 43%;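 further: 0% = enzyme with DMSO and 100% = wells lacking enzyme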
# Casp3 counter = CASP3 inhibitor validation, counterassay for project on UBE2N polyubiquitination blockers, biochemical, one dose | shares compounds with UBC13 polyUb | Recombinant caspase-3, Caspase-Glo 3/7 luminescence, 60 min | inhibition, % at 20 µM | hit rate 4% among 1,400 | AID 488856, 2010;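 active means mean inhibition across replicates above about 26%, limit read from the data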;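 further: plate controls were DMSO with caspase-3 for no effect and DMSO wells lacking enzyme for full effect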
# UBC13 conf = UBC13 polyubiquitination inhibitors, single-point retest, confirmation, biochemical, TR-FRET, single concentration; inhibition, % at 10 µM; shares compounds with UBC13 polyUb; hit rate 68% among 1,400; in the data active means inhibition above about 45%; inconclusive means no clear call, values can overlap the other calls
# Numbers without * were called inactive; ? = inconclusive; . = no result shown.
SMILES,MEKK2mut PB1 HTS,MEKK3 PB1 HTS,MEKK2 WT-MEK5,UBC13 polyUb,ATG4B inh,PREPL inhibitor,Casp3 counter,UBC13 conf
COCCNc1nc2c(-c3cccc(C(F)(F)F)c3)nnn2c2ccccc12,6,102,102,47*,-1,-7,4,?
OC1CC2CCC(C1)N2CCCN1c2ccccc2Sc2ccc(Cl)cc21 (stereo not given),.,.,.,.,0,.,.,.
CC1CC(C)CN(CCCNC(=O)C2CCN(c3ncnc4c3sc3cccc(F)c34)CC2)C1 (stereo not given),-11,96,120,48*,.,31,-2,54*
CCC(C)(C)NC(=O)c1ccc2c(c1)OCCO2,-4,102,98,-3,-7,-5,.,.
CN(C1CCCCC1)S(=O)(=O)c1cc2c(cc1Cl)NC(=O)CO2,1,100,98,8,0,0,.,.
COC(=O)C1=C(C)N(Cc2ccccc2)C(=NCCc2cccnc2)N[C@H]1c1ccc(Br)cc1,.,.,.,48*,-1,41,-2,31
CCCc1ccc2oc(C(=O)N3CCCC3)c(C)c2c1,1,102,101,-2,-2,-5,.,.
O=C(N/N=C/c1ccncc1)c1cnccn1,6,105,108,-1,-7,2,.,.
CC(C)(C)c1cc(C(=O)N/N=C/c2ccccn2)n[nH]1,1,106,103,62*,-8,3,-2,-10
COc1cc(CCCN2C(N)=NC[C@@H]2Cc2ccccc2)cc(OC)c1OC,4,97,100,1,-3,-14,.,.
CC1(C)Cc2cccc(C(=O)Nc3ccc(F)cc3F)c2O1,1,103,98,-3,8,-5,.,.
COc1ccccc1-c1oc2ccccc2c1C#CC1(N)CCCCC1,.,.,.,70*,0,-47,-3,70*
Cc1ccc(N(C(=O)c2snc(C(N)=O)c2N)C(C(=O)NC2CCCC2)c2ccc(C)o2)cc1 (stereo not given),-3,101,93,64*,21,3,-1,71*
CCc1ccc(N(C(=O)c2snc(C(N)=O)c2N)C(C(=O)NCC2CCCO2)c2ccco2)cc1 (stereo not given),-4,99,97,61*,0,-5,1,59*
O=C(OCc1cccc([N+](=O)[O-])c1)c1cccnc1Cl,-2,102,104,50*,-14,8,31*,67*
COc1ccc(NC(=O)CS(=O)CC(=O)Nc2cc(Cl)ccc2OC)cc1 (stereo not given),-8,93,93,54*,-2,0,-2,53*
COc1ccc(-c2cc3c(=O)n(CC(=O)NCCCN4CCC(N5CCCCC5)CC4)nc(C)n3n2)cc1,11,105,141,71*,2,2,-1,34
O=C(CCc1nc2ccccc2s1)OCC(=O)c1ccccc1,7,96,102,10,0,-2,.,.
Cc1cc(=O)oc2cc(OC(=O)C3CCN(C(=O)c4ccc(F)cc4)CC3)ccc12,.,.,.,6,6,3,.,.
Cc1cccc2c1-c1sc(C(=O)NCCCN3CCC(C)CC3)cc1CO2,29*,107,186*,53*,-1,38,2,86*
COc1ccc(CN(C)C(=O)Cc2ccc(S(=O)(=O)N3CCOCC3)s2)cc1OC,.,.,.,9,-3,11,.,.
CCOc1ccc2nc(NC3=NC(C)(C)C=C(C)N3)nc(C)c2c1,21,107,128,57*,-2,16,2,64*
N#C/C(=C\c1ccncc1)c1nc2ccccc2o1,-2,99,96,1,-1,12,.,.
COc1cc(C#Cc2c(-c3cncn3C)n(C)c3ccc(Br)cc23)cc(OC)c1,.,.,.,46*,-17,23,-3,37
COc1cc(C(=O)Nc2nc3ccc(S(C)(=O)=O)cc3s2)cc(OC)c1C,3,103,99,47*,2,4,0,24
SMILES,MEKK2mut PB1 HTS,MEKK3 PB1 HTS,MEKK2 WT-MEK5,UBC13 polyUb,ATG4B inh,PREPL inhibitor,Casp3 counter,UBC13 conf
CC1CCCN(S(=O)(=O)c2ccc(CN3C(=O)c4cccnc4C3=O)cc2)C1 (stereo not given),-2,95,94,-6,-4,2,.,.
Cn1c(SCC(=O)NCC2CCCO2)ncc(C(=O)Nc2ccccc2)c1=O (stereo not given),.,.,.,69*,-3,-8,96*,66*
CC(=O)c1cn(S(=O)(=O)c2ccccc2)c2ccccc12,3,105,102,91*,-8,-8,-2,88*
COc1ccc(CCN(C)C(=O)c2ccc(COc3ccccc3)o2)cc1OC,-5,88,93,46*,2,14,-3,82*
CN(C)C1=NC[C@H](Cc2ccccc2)N1CCCC1CCCC1,.,.,.,23,8,-1,.,.
NC1=NC[C@H](Cc2ccccc2)N1CCc1cc(C(F)(F)F)cc(C(F)(F)F)c1,7,105,114,80*,5,12,-10,45*
O=C(CCNC(=O)Cn1ccc2ccccc2c1=O)NCCN1CCN(c2ccccc2F)CC1,2,95,100,91*,-12,8,2,101*
COc1ccc(S(=O)(=O)N(CC(=O)NCC2CCCO2)C2CCCCC2)cc1OC (stereo not given),-1,102,102,-4,1,5,.,.
CCc1ccc(NC(=O)C(C)Oc2nnc(-c3cccs3)c(-c3cccs3)n2)cc1 (stereo not given),4,104,93,-45,14,-15,.,.
COc1cccc(NC(=O)CN(C)C(=O)c2cccnc2Nc2cccc(C(F)(F)F)c2)c1,.,.,.,47*,-17,-14,-1,34
COC(=O)[C@@]12CCCCN1[C@H](c1ccc(-c3cc(C(C)=O)cs3)c(OC)c1)[C@H]1C(=O)N(C)C(=O)[C@H]12,.,.,.,52*,-6,3,-6,36
O=C(NCc1ccc(Cl)cc1)Nc1ccc(F)cc1,1,98,98,2,8,.,.,.
CN1CCC(N(C)C(=O)/C=C/c2cn(-c3ccccc3)nc2-c2cccs2)CC1,-6,59,112,46*,-19,-29,0,44
Cc1ccc(NC(=S)NNC(=O)c2nnn(-c3ccccc3)c2C)cc1,-2,95,94,45*,2,-3,3,48*
CCOC(=O)N1CCN(C(=O)COC(=O)CNC(=O)c2ccc(OCC)c(OCC)c2)CC1,.,.,.,-5,-5,.,.,.
